Assay results reported in PubChem BioAssay (NCI).
The panel holds about 83,000 compounds, 20% with a hit somewhere; the sample as a whole holds those more often.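 Results are percent growth after 48 hours of single-concentration exposure. 100 means growth as in untreated cells, lower positive values show inhibition; negative values down to -100 show cell death.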 Calls of active or inactive are those of the source. How the source made its calls: active means growth percent below 10; inactive means the rest.

What was measured:
Test in all cases: NCI-60 one-dose screen, 48 h (100 = growth as untreated, 0 = no growth, -100 = all killed)
T-47D breast = details: 10 µM unless noted
BT-549 breast = details: 10 µM unless noted
MDA-MB-435 melanoma = details: 10 µM unless noted
SW-620 colon = details: 10 µM unless noted
MCF7 breast = details: 10 µM unless noted
HCT-116 colon = details: 10 µM unless noted
HCC-2998 colon = details: 10 µM
KM12 colon = details: 10 µM unless noted

Measured: growth

CCN(CC)CCNC(=O)c1c(C)[nH]c(/C=C2\C(=O)Nc3ccc(F)cc32)c1C
inactive: T-47D breast 80.4% | BT-549 breast 20.2%
active: MDA-MB-435 melanoma 3.92% | SW-620 colon -2.88% | MCF7 breast 7.17% | HCT-116 colon -59.4% | HCC-2998 colon 1.98% | KM12 colon 4.04%

COc1ccc(-c2cnc(-c3ccc(Cl)cc3)[nH]2)cc1OC
inactive: T-47D breast 84.7% | BT-549 breast 132% | MDA-MB-435 melanoma 128% | SW-620 colon 95.9% | MCF7 breast 93.9% | HCT-116 colon 98.6% | HCC-2998 colon 112% | KM12 colon 97.3%

CSC1=C(N)C(=O)c2[nH]cc(CO)c2C1=N
active: T-47D breast -43.8% | BT-549 breast -93.5% | MDA-MB-435 melanoma -84.1% | SW-620 colon -56.2% | MCF7 breast -41.8% | HCT-116 colon -86.7% | HCC-2998 colon -94.1% | KM12 colon -63.4%

COc1cccc2cc(-c3nc(C4CCC(C(=O)O)CC4)n4ncnc(N)c34)[nH]c12 (centres undefined)
inactive: SW-620 colon 14.4% | HCT-116 colon 26.3% | HCC-2998 colon 23.1% | KM12 colon 18.4%
active: T-47D breast -30.2% | BT-549 breast -11.5% | MDA-MB-435 melanoma -8.42% | MCF7 breast 6.71%

CC(=O)Nc1cccc(-n2c(=O)n(C3CC3)c(=O)c3c(Nc4ccc(I)cc4F)n(C)c(=O)c(C)c32)c1
inactive: T-47D breast 51.3% | BT-549 breast 60.7% | MDA-MB-435 melanoma 27.7% | SW-620 colon 19% | MCF7 breast 80.8% | HCT-116 colon 10.6% | KM12 colon 23%
active: HCC-2998 colon -26.9%

Cc1[nH]n(C(N)=S)c(=O)c1N=Nc1ccc(S(=O)(=O)Nc2ccncn2)cc1
inactive: T-47D breast 109% | BT-549 breast 143% | MDA-MB-435 melanoma 136% | SW-620 colon 102% | MCF7 breast 88.1% | HCT-116 colon 112% | HCC-2998 colon 105% | KM12 colon 99.5%

CCN1CCN(c2cc(C)nc(N(CCCNc3ccnc4cc(Cl)ccc34)Cc3cccs3)n2)CC1
active: T-47D breast -18.7% | BT-549 breast -20.6% | MDA-MB-435 melanoma -79.8% | SW-620 colon -8.17% | HCC-2998 colon -27.2%
inactive: MCF7 breast 12.3% | HCT-116 colon 10.8% | KM12 colon 35.4%

C=CCN1C(=O)c2cccc3c(-c4ccc5c(c4)ncn5C4CCCCC4)ccc(c23)C1=O
inactive: T-47D breast 11.2% | BT-549 breast 17% | MDA-MB-435 melanoma 39.4% | SW-620 colon 86.3% | MCF7 breast 37.6% | HCT-116 colon 32% | HCC-2998 colon 75.2% | KM12 colon 49.4%

CC(C)=CCc1cc2c(cc1O)C1=C(C(=O)C3=C(NCCS3(=O)=O)C1=O)C(C=C(C)C)O2 (centres undefined)
active: MDA-MB-435 melanoma -62.3% | SW-620 colon 6.34% | MCF7 breast -43.2% | HCT-116 colon -21.2%
inactive: T-47D breast 10.1% | BT-549 breast 40.3% | HCC-2998 colon 32.4% | KM12 colon 54.5%

CNC(=O)CN1CCC(Oc2cc3c(Nc4cccc(Cl)c4F)ncnc3cc2OC)CC1
active: T-47D breast -11.2%
inactive: BT-549 breast 93.5% | MDA-MB-435 melanoma 98.2% | SW-620 colon 71.5% | MCF7 breast 51.1% | HCT-116 colon 54.7% | HCC-2998 colon 83.2% | KM12 colon 81.4%

CCN1CCN(Cc2ccc(-c3cc4c(N[C@H](C)c5ccccc5)ncnc4[nH]3)cc2)CC1
inactive: T-47D breast 29% | BT-549 breast 79.2% | MDA-MB-435 melanoma 37% | SW-620 colon 13.1% | MCF7 breast 48.6% | HCT-116 colon 19.7% | HCC-2998 colon 14.3% | KM12 colon 31.2%

CN1CC[C@@H](c2c(O)cc(O)c3c(=O)cc(-c4ccccc4Cl)oc23)[C@@H]1CO
active: T-47D breast -8.71% | BT-549 breast -4.92% | MDA-MB-435 melanoma -67.9% | SW-620 colon 4.02% | MCF7 breast 4.7% | HCT-116 colon 3.53% | HCC-2998 colon -25.8% | KM12 colon 3.84%

CC(=O)OCCC/C(=C\c1ccc2ccccc2c1)[N+](=O)[O-]
active: T-47D breast -50.9% | BT-549 breast -25.6% | MDA-MB-435 melanoma -41.6% | SW-620 colon -71.6% | MCF7 breast -85.2% | HCT-116 colon -100% | HCC-2998 colon -92.7% | KM12 colon -86.7%

Nc1c2c(c(O)c3c1=C(CO)C=N3)=NCCS2
active: T-47D breast -42.5% | BT-549 breast -95.9% | MDA-MB-435 melanoma -82% | SW-620 colon -76% | MCF7 breast -50.8% | HCT-116 colon -90.7% | HCC-2998 colon -94.2% | KM12 colon -70.4%

Cn1c(Nc2ccc(C(F)(F)F)cc2)nc2cc(Oc3ccnc(-c4ncc(C(F)(F)F)[nH]4)c3)ccc21
inactive: T-47D breast 48.5% | BT-549 breast 37.5% | MDA-MB-435 melanoma 28.8% | SW-620 colon 65.5% | MCF7 breast 82.3% | HCT-116 colon 32.9% | HCC-2998 colon 73% | KM12 colon 58.3%

Cc1cc(Nc2cc(N3CCN(C)CC3)nc(Sc3ccc(NC(=O)C4CC4)cc3)n2)n[nH]1
active: KM12 colon 6.38%
inactive: T-47D breast 33.1% | BT-549 breast 23.5% | MDA-MB-435 melanoma 27.6% | SW-620 colon 19.3% | MCF7 breast 28.5% | HCT-116 colon 18.3% | HCC-2998 colon 33.9%

CN1CCN(c2ccc(C(=O)Nc3n[nH]c4ccc(Cc5cc(F)cc(F)c5)cc34)c(NC3CCOCC3)c2)CC1
inactive: BT-549 breast 10.6%
active: T-47D breast -65.6% | MDA-MB-435 melanoma -86.5% | SW-620 colon -79.2% | MCF7 breast -72% | HCT-116 colon -95.5% | HCC-2998 colon -81.3% | KM12 colon -72.5%

COC(=O)c1ccc2c(C(=Nc3ccc(N(C)C(=O)CN4CCN(C)CC4)cc3)c3ccccc3)c(O)[nH]c2c1
active: KM12 colon 8.95%
inactive: T-47D breast 47.4% | BT-549 breast 55.8% | MDA-MB-435 melanoma 72.6% | SW-620 colon 67.4% | MCF7 breast 33.5% | HCT-116 colon 20.2% | HCC-2998 colon 84.3%

COc1cc2nccc(Oc3ccc(NC(=O)C4(C(=O)Nc5ccc(F)cc5)CC4)cc3)c2cc1OC
inactive: BT-549 breast 32.8% | MCF7 breast 15.6% | HCC-2998 colon 30.5%
active: T-47D breast -14% | MDA-MB-435 melanoma 8.75% | SW-620 colon -27.3% | HCT-116 colon 1.99% | KM12 colon 7.5%

COc1ccc2c(CCc3ccc(Cl)cc3)c3[n+](cc2c1OC)CCc1cc2c(cc1-3)OCO2
inactive: T-47D breast 24.9% | BT-549 breast 18.5% | SW-620 colon 73.2% | MCF7 breast 60.4% | HCT-116 colon 36.5% | HCC-2998 colon 36.2% | KM12 colon 34.4%
active: MDA-MB-435 melanoma 1.77%

CC(C)n1c(NCCc2ccc(O)c(O)c2)nc2c1c(=O)n(C)c(=O)n2C
inactive: T-47D breast 93.7% | BT-549 breast 84.5% | MDA-MB-435 melanoma 98.5% | SW-620 colon 102% | MCF7 breast 95.4% | HCT-116 colon 97% | HCC-2998 colon 86.9% | KM12 colon 91%

Cc1cc(N(CCNc2ccnc3cc(Cl)ccc23)Cc2ccc3c(c2)OCO3)nc(N2CCCC2)n1
inactive: KM12 colon 44.9%
active: T-47D breast -36.4% | BT-549 breast -7.74% | MDA-MB-435 melanoma -69.5% | SW-620 colon 8.91% | MCF7 breast 7.77% | HCT-116 colon -68.8% | HCC-2998 colon -24.4%

COc1cc2ncnc3c2cc1OCCCCCN(C)Cc1ccc(Br)cc1N3
active: T-47D breast 4.78%
inactive: BT-549 breast 60.6% | MDA-MB-435 melanoma 72.3% | SW-620 colon 47.7% | MCF7 breast 56.9% | HCT-116 colon 33.2% | HCC-2998 colon 68% | KM12 colon 58.9%

Cc1ccc(NC(=O)Nc2ccc(Nc3ncnc4sc5c(c34)CCOC5)cc2)cc1Cl
inactive: T-47D breast 58.5% | BT-549 breast 101% | MDA-MB-435 melanoma 103% | SW-620 colon 133% | MCF7 breast 82.8% | HCT-116 colon 101% | HCC-2998 colon 112% | KM12 colon 105%

COc1ccc(-n2c(=O)c3ccccc3n(Cc3ccc(C(=O)NO)cc3)c2=O)cc1
active: T-47D breast 5.48% | MDA-MB-435 melanoma -84.2% | SW-620 colon -27.3% | HCT-116 colon -19.9% | KM12 colon -32.9%
inactive: BT-549 breast 36.2% | MCF7 breast 25.9% | HCC-2998 colon 34%

CCS(=O)(=O)N1CCN(c2ccc(Nc3ncc(C(N)=O)c(NC4CC4)n3)cc2)CC1
inactive: T-47D breast 99.1% | BT-549 breast 67% | MDA-MB-435 melanoma 68.7% | SW-620 colon 60.1% | MCF7 breast 68.5% | HCT-116 colon 49.2% | HCC-2998 colon 98.3% | KM12 colon 24.5%

O=C(CNc1nc2ccccc2s1)Nc1ccc(-c2nc3ccccc3s2)cc1
inactive: T-47D breast 73.9% | BT-549 breast 106% | MDA-MB-435 melanoma 109% | SW-620 colon 109% | MCF7 breast 24.8% | HCT-116 colon 98.9% | HCC-2998 colon 92.1% | KM12 colon 99.2%

COc1c(OCCCN2CCOCC2)ccc2c3n(c(=NC(=O)c4cnc(N)nc4)nc12)CCN3
inactive: SW-620 colon 20.5% | MCF7 breast 11.9% | HCT-116 colon 13.8%
active: T-47D breast -24% | BT-549 breast -5.84% | MDA-MB-435 melanoma 4.22% | HCC-2998 colon -15.7% | KM12 colon -2.1%

COc1ccc2c(CCCc3ccc(Cl)cc3Cl)c3[n+](cc2c1OC)CCc1cc2c(cc1-3)OCO2
active: T-47D breast 3.35% | BT-549 breast -28% | MDA-MB-435 melanoma -71.2% | SW-620 colon 4.21% | MCF7 breast 6.01% | HCT-116 colon -11.6% | HCC-2998 colon -83.7% | KM12 colon -55.3%

COC(=O)N[C@@H](C)CNc1nccc(-c2cn(C(C)C)nc2-c2cc(Cl)cc(NS(C)(=O)=O)c2F)n1
inactive: T-47D breast 79.3% | BT-549 breast 72.9% | MDA-MB-435 melanoma 25.5% | SW-620 colon 52.7% | MCF7 breast 95.2% | HCT-116 colon 19.5% | HCC-2998 colon 69.6% | KM12 colon 69.7%

C/C(=C(/c1ccc(Cl)cc1)c1ccc(OCCN2CCCCCC2)cc1)c1ccccc1
inactive: T-47D breast 71.1% | BT-549 breast 84.4% | MDA-MB-435 melanoma 92.6% | SW-620 colon 54% | MCF7 breast 76% | HCT-116 colon 50% | HCC-2998 colon 93.8% | KM12 colon 30.7%

CO[C@H](C(=O)N[C@@H](CCCCNC(=O)OCc1ccccc1)C(=O)OC(C)(C)C)[C@@H]1Cc2cc3cc(OC4CC(OC5CC(O)C(O)C(C)O5)C(O)C(C)O4)c(C)c(O)c3c(O)c2C(=O)[C@H]1OC1CC(OC2CC(OC3CC(C)(O)C(O)C(C)O3)C(O)C(C)O2)C(O)C(C)O1 (some centres undefined)
active: T-47D breast 7.2% | BT-549 breast -79.7% | MDA-MB-435 melanoma -69.8% | SW-620 colon 3.71% | MCF7 breast 3.56% | HCT-116 colon -63.9% | HCC-2998 colon -5.55% | KM12 colon -62.7%

CN1CCC(COc2cnc(-c3cccc(Cn4nc(-c5cccc(C#N)c5)ccc4=O)c3)nc2)CC1
active: T-47D breast -49.1%
inactive: BT-549 breast 63.4% | MDA-MB-435 melanoma 53.8% | SW-620 colon 45.6% | MCF7 breast 60.3% | HCT-116 colon 22.5% | HCC-2998 colon 80.7% | KM12 colon 33.7%
